Test results reported in PubChem BioAssay (Tox21).
Records with an inconclusive call do not appear. Values without a mark were called inactive. The source made the active and inactive calls. Calls follow the shape of the dose curve; as a rule, active = well fitted cell-killing curve with a large enough effect in the repeat runs (not every such curve was filed as active); inconclusive = weak or mixed curves, or effect the other way; inactive = no such curve, though single readings can be large or run the other way.

Assay: qHTS assay to identify small molecule antagonists of the estrogen related receptor signaling pathway with the pleiotropic PPARgamma coactivator (PGC) from Tox21 10K library - cell viability counter screen (AID 1224840); also: nearly all actives have a fitted effect of over 40% in size
Settings: PGC/ERR reporter cells viability, CellTiter-Fluor, 17.5 h; series mostly up to 92.4 µM; viability change, negative = cytotoxic: at the top concentration
Excerpt: National Center for Advancing Translational Sciences [NCATS]
NIH Chemical Genomics Center [NCGC]
U.S. Environmental Protection Agency [EPA]
National Institutes of Environmental Health Sciences [NIEHS]
National Toxicology Program [NTP]
U.S. Food and Drug Administration [FDA]
Estrogen related receptors (ERRs), the first orphan nuclear receptors discovered, play an important role in the control of cellular energy metabolism. ERRs are required for high-energy production in response to the environmental challenges. The pleiotropic PPARgamma coactivator (PGC) is a major partner of ERR and a key regulator in energy homeostasis. Together they have been implicated in the etiology of metabolic disorders such as Type 2 diabetes and metabolic syndrome. ERR-alpha was also identified as an adverse marker for breast cancer progression; ERR-alpha-positive tumors have a poor prognosis. To screen and to identify environmental compounds that perturb the ERR and PGC/ERR signaling pathways could provide valuable information for potential therapeutic or preventive measures in the treatment of metabolic disease. To differentiate true PGC/ERR antagonists or agonist from cytotoxic substances, the assay is multiplexed with cell viability assay.
Tox21 Assay Protocol Summary:
The PGC/ERR cells were dispensed at 2,000 cells/5 ul/well in 1536-well white plates using a Multidrop dispenser. After the assay plates were incubated at a 37 C/5% CO2 incubator for 6 hours, 23 nL of compounds dissolved in DMSO, positive and negative controls or DMSO only was transferred to the assay plate by a pin tool. The plates were incubated at 37 C for 17.5 hours. 1 ul/well of CellTiter-Fluor reagent was added into the assay plates using a Flying Reagent Dispenser. After 30-minute incubation at 37 C/5% CO2, the fluorescence intensity in the plates was measured using a ViewLux plate reader.
% is scaled to controls: 0 for no effect and ±100 for the full control effect; potency is read from the fitted curve at half-maximal effect.

| SMILES | viability change, negative = cytotoxic | Potency |
| --- | --- | --- |
| CCCCOC(=O)C(C)Oc1ccc(Oc2ccc(C(F)(F)F)cn2)cc1 (stereo not given) | -2.78% | – |
| Cc1c(-c2cccnc2)c2ccccc2n1CCCCC(=O)O | 7.4% | – |
| CCCCCCCCCCCC(=O)OCC | -0.978% | – |
| C1=COCCC1 | 4.4% | – |
| O=C1c2ccccc2C(=O)C1c1ccc2cc(S(=O)(=O)O)cc(S(=O)(=O)O)c2n1 | – | 33.1 µM (active) |
| CCOc1ccc2c(c1)C(C)CC(C)(C)N2 (stereo not given) | 1.75% | – |
| O=C1C=CCCC1 | -0.436% | – |
| Oc1ccc(CCNCCCCCCNCCc2ccccc2)cc1O | 0.0315% [at 42.5 µM] | – |
| CO[C@@H]1COCC[C@@H]1N[C@@H]1CC[C@@](C(=O)N2CCc3ncc(C(F)(F)F)cc3C2)(C(C)C)C1 | 1.99% | – |
| O=C(c1ccco1)N1CCNCC1 | 5.43% [at 42.5 µM] | – |
| O=C(OCCN1CCOCC1)c1cccnc1Nc1cccc(C(F)(F)F)c1 | -1.51% [at 42.5 µM] | – |
| O=C(O)c1cccnc1Nc1cccc(C(F)(F)F)c1 | 0.454% [at 42.5 µM] | – |
| O=[N+]([O-])c1ccc(Cl)cc1Cl | 3.89% | – |
| O=P(c1ccccc1)(c1ccccc1)c1ccccc1 | 1.48% | – |
| Clc1cccc(C(c2ccc3nc[nH]c3c2)n2ccnc2)c1 (stereo not given) | 2.75% [at 42.5 µM] | – |
| C[C@@H](O)[C@H]1C(=O)N2C(C(=O)O)=C(S[C@@H]3CN[C@H](CNS(N)(=O)=O)C3)[C@H](C)[C@H]12 | 9.05% [at 42.5 µM] | – |
| CC(=O)c1cccnc1 | 5.14% | – |
| COc1ccnc2c1CCCCC2S(=O)c1nc2ccccc2[nH]1 (stereo not given) | -11% [at 42.5 µM] | – |
| CCCCCCCCOCCCN | -5.92% | – |
| O=[N+]([O-])c1cccc(I)c1 | 2.71% | – |

| SMILES | viability change, negative = cytotoxic | Potency |
| --- | --- | --- |
| O=C1c2ccccc2C(=O)c2c1ccc(O)c2O | -12.4% [at 42.5 µM] | – |
| CC1(C)C(=O)NC(=O)N1CO | 0.19% | – |
| CCCC1CCOC(C)S1 (stereo not given) | 6.14% | – |
| O=C(Nc1ccc2c(c1)Cc1ccccc1-2)C(F)(F)F | -6.73% | – |
| O=C(O)c1ccc(O)c(O)c1 | -0.459% | – |
| CCCC(=O)OCCC(C)C | -0.195% | – |
| O=C(O)c1ccccc1-n1cc(C(=O)O)c(=O)c2cc(Nc3c(F)cc(F)cc3Cl)c(Cl)cc21 | 5.25% | – |
| CCc1cnc(C(=O)O)c(C(=O)O)c1 | 2.96% | – |
| Oc1ccc(Oc2ccccc2)cc1 | -7.16% | – |
| O=C1CCCN1CCO | -4.87% | – |
| CCCCOc1ccc(N)cc1 | -7.49% | – |
| CC(=O)OCC(=O)[C@@]1(O)CC[C@H]2[C@@H]3CCC4=CC(=O)C=C[C@]4(C)[C@@]3(F)[C@@H](O)C[C@@]21C | 3.74% [at 42.5 µM] | – |
| O=c1c2ccccc2oc2ccccc12 | 7.18% | – |
| CC(C)(C)N | 0.601% | – |
| OCCOc1cccc(OCCO)c1 | -1.1% | – |
| O=Cc1ccc([N+](=O)[O-])cc1 | 2.77% | – |
| CCCOC(C)=O | -8.23% | – |
| C=CC(C)(O)CC/C=C(/C)CCC=C(C)C (stereo not given) | -0.537% | – |
| CC(=O)Nc1ccccc1O | -3.21% | – |
| CC(C)(Cc1c[nH]c2ccccc12)NCC(O)COc1ccccc1C#N (stereo not given) | -28.4% [at 42.5 µM] | – |
